Laboratory results published in PubChem BioAssay AID624264 (National Center for Advancing Translational Sciences (NCATS), 2012).
The list shows a part of the results. Inconclusive results are not listed. Values without a mark were called inactive. The call rests on the fitted dose curve; in most records, active means well fitted curve in the direction sought with a large enough effect; inconclusive means small, poorly fitted or top-dose-only effect, or another doubt; inactive means no such curve, though single readings can be large or run the other way.

Assay: qHTS for Inhibitors of Glutaminase (GLS): Hit Confirmation using Cytotoxicity
Details: HEK-293 viability, CellTiter-Glo luminescence, 24 h; series mostly up to 46.1 µM; activity change, negative = cytotoxicity: at the top concentration
Source text: Glutaminase (GLS) catalyzes the hydrolysis of glutamine into glutamate and ammonia. It plays a critical role in glutaminolysis, which is an important energy source for proliferating cells. It was shown that c-Myc, an oncogenic transcription factor known to regulate microRNAs and to stimulate cell proliferation, increases glutamine metabolism by stimulating the expression of GLS via direct suppression of miR23a and miR23b. […] GLS is also thought to play a pathogenic role on HAD using a human HIV-1 infected macrophage system. […] GLS inhibition limits glutamate release and provides neuroprotection against HIV-1 infected macrophages. […] The overall goal of this project is to identify small molecule inhibitors of GLS through quantitative high throughput screening (qHTS) of the MLSMR. A validated potent and selective inhibitor can be used as a tool molecule to further study the pharmacology of its target as well as explore its potential therapeutic application in cancer and inflammatory neurological disorders, such as HIV1-associated dementia (HAD) and multiple sclerosis. This is a hit confirmation assay using a cytotoxic read-out to exclude cytotoxic compounds. Toxic compounds will be labeled as active and excluded in future experiment. NIH Chemical Genomics Center [NCGC] NIH Molecular Libraries Probe Centers Network [MLPCN] MLPCN Grant: DA032470 Assay Submitter (PI): Barbara S. Slusher, Johns Hopkins University
HEK-293 cells are grown in a flask up to 80% confluence. Cells will be trypsinized, washed, and resuspended in MEM Eagle + 10% FBS + 1% pen-strep media at the concentration of 120 cells/microl. Five microl/well of cell solution will be dispensed into a 1536-well assay plates (Greiner, solid white medium-binding plates) with Auror Discovery BioRAPTR Flying Reagent Dispenser (FRD; Beckton-Dickenson). Cells will be pre-incubated at 37 °C, 5% CO2 for 4hrs. Compound and control solutions (23nl) will then be transferred to the assay plate using the Kalypsys 1536 pin-tool. […] Luminescence signal will be read with PerkinElmer ViewLux plate reader after 30 min room temperature incubation.

Structure (SMILES) | activity change, negative = cytotoxicity [%]
O=C(O)c1cccc(S(=O)(=O)Nc2ccc(O)cc2Sc2nc3ccccc3s2)c1 | -10.1
CCN1C(=O)c2cccc3c(S(=O)(=O)Nc4ccccc4O)ccc1c23 | -9.78
COc1cc(OC)c(S(=O)(=O)Nc2ccccc2C(=O)O)cc1S(=O)(=O)Nc1ccccc1C(=O)O | 5.49
